# Measured values from PubChem BioAssay (EPA / NIEHS).
# The source made the active and inactive calls. Rule for the calls: active = hit-call score of the fitted dose curve at least 0.9, where 1 is the maximum; inactive = score below 0.9.
# Read-out: not listed separately
# Experiment: BSK_CASM3C_SRB: Viability Assessment in the BioMAP Diversity Plus: CASM3C Assay (AID 2283050);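 note: total protein by SRB staining as cytotoxicity measure in parallel cultures; cells exposed to compound for 24 h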
# Settings: primary human coronary artery smooth muscle cells
SMILES,outcome,AC50
COc1cc(Cl)c(OC)cc1Cl,inactive,–
Cc1nc(N(C)C)nc(OC(=O)N(C)C)c1C,inactive,–
CCCCOCN(C(=O)CCl)c1c(CC)cccc1CC,–,31.4 µM (active)
COc1cc(OC)nc(NC(=O)NS(=O)(=O)c2ncccc2OCC(F)(F)F)n1,inactive,–
CC(C)=CC1C(C(=O)OCc2coc(Cc3ccccc3)c2)C1(C)C (configuration not stated),inactive,–
Nc1c(Cl)c(F)nc(OCC(=O)O)c1Cl,inactive,–
CC(C)N1C(=O)N(c2ccccc2)CSC1=NC(C)(C)C,inactive,–
O=C1C2CC=CCC2C(=O)N1SC(Cl)(Cl)Cl (configuration not stated),–,29.5 µM (active)
N#Cc1c(Cl)cccc1Cl,inactive,–
CNC(=O)N(C)c1nnc(C(C)(C)C)s1,inactive,–
CCOc1nc(C(Cl)(Cl)Cl)ns1,inactive,–
Cc1ccc(N=CN(C)C=Nc2ccc(C)cc2C)c(C)c1,–,28.5 µM (active)
OC(c1ccc(Cl)cc1)(c1ccc(Cl)cc1)C(Cl)(Cl)Cl,–,35.2 µM (active)
COP(=S)(OC)SCn1nnc2ccccc2c1=O,inactive,–
COc1ccc(-c2ccccc2)cc1NNC(=O)OC(C)C,inactive,–
Cc1cnc(C2=NC(C)(C(C)C)C(=O)N2)c(C(=O)O)c1 (configuration not stated),inactive,–

# Read-out: Thrombomodulin, THBD (gene 7056)
# Experiment: BSK_CASM3C_Thrombomodulin: BioMAP Diversity Plus: CASM3C Assay for Thrombomodulin Biomarker Activity (AID 2283051);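 note: thrombomodulin protein level measured by ELISA 24 h after dosing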
# Settings: primary human coronary artery smooth muscle cells; actives raise or lower the signal
SMILES,outcome,AC50
CC1(C)CCC(=Cc2ccc(Cl)cc2)C1(O)Cn1cncn1 (configuration not stated),inactive,–
CC1(C)C(C(=O)OC(C#N)c2cccc(Oc3ccccc3)c2)C1(C)C (configuration not stated),–,16 µM (active)
CCOP(=O)(OCC)Oc1nc(Cl)c(Cl)cc1Cl,–,0.297 µM (active)
CCSC(=O)N1CCCCCC1,inactive,–
CCCN(CC)CC1COC2(CCC(C(C)(C)C)CC2)O1 (configuration not stated),inactive,–
COCC(=O)N(c1c(C)cccc1C)C(C)C(=O)OC (configuration not stated),inactive,–
Clc1cccc(C(Cl)(Cl)Cl)n1,inactive,–
CC1(C)C(C=C(Cl)Cl)C1C(=O)OC(C#N)c1cccc(Oc2ccccc2)c1 (configuration not stated),inactive,–
Nc1c(Cl)c(Cl)nc(C(=O)O)c1Cl,inactive,–
CC(C)(C)C(=O)C(Oc1ccc(Cl)cc1)n1cncn1 (configuration not stated),inactive,–
CCOc1nc(F)cc2nc(S(=O)(=O)Nc3c(Cl)cccc3Cl)nn12,inactive,–
C=C(C)CN(CC)c1c([N+](=O)[O-])cc(C(F)(F)F)cc1[N+](=O)[O-],inactive,–
N#Cc1c[nH]cc1-c1cccc2c1OC(F)(F)O2,–,22.7 µM (active)
CS(=O)(=O)c1ccc(C(=O)C2C(=O)CCCC2=O)c([N+](=O)[O-])c1,inactive,–
COC(=O)c1c(C(F)F)nc(C(F)(F)F)c(C2=NCCS2)c1CC(C)C,–,18 µM (active)
CCNP(=S)(OC)O/C(C)=C/C(=O)OC(C)C (configuration not stated),inactive,–
CC(C)Oc1cccc(NC(=O)c2ccccc2C(F)(F)F)c1,inactive,–
CS(=O)(=O)c1cc(C(F)(F)F)ccc1C(=O)c1cnoc1C1CC1,inactive,–

SMILES,outcome,AC50
CCC(C)n1c(=O)[nH]c(C)c(Br)c1=O (configuration not stated),inactive,–
CCOC(=O)C(C)OC(=O)c1cc(Oc2ccc(C(F)(F)F)cc2Cl)ccc1[N+](=O)[O-] (configuration not stated),inactive,–
COc1cc(Cl)c(OC)cc1Cl,inactive,–
Cc1nc(N(C)C)nc(OC(=O)N(C)C)c1C,inactive,–
CCCCOCN(C(=O)CCl)c1c(CC)cccc1CC,–,5.46 µM (active)
COc1cc(OC)nc(NC(=O)NS(=O)(=O)c2ncccc2OCC(F)(F)F)n1,inactive,–
CC(C)=CC1C(C(=O)OCc2coc(Cc3ccccc3)c2)C1(C)C (configuration not stated),–,20 µM (active)
Nc1c(Cl)c(F)nc(OCC(=O)O)c1Cl,inactive,–
CC(C)N1C(=O)N(c2ccccc2)CSC1=NC(C)(C)C,–,27.3 µM (active)
O=C1C2CC=CCC2C(=O)N1SC(Cl)(Cl)Cl (configuration not stated),–,4.74 µM (active)
N#Cc1c(Cl)cccc1Cl,inactive,–
CNC(=O)N(C)c1nnc(C(C)(C)C)s1,inactive,–
CCOc1nc(C(Cl)(Cl)Cl)ns1,inactive,–
Cc1ccc(N=CN(C)C=Nc2ccc(C)cc2C)c(C)c1,–,31.6 µM (active)
OC(c1ccc(Cl)cc1)(c1ccc(Cl)cc1)C(Cl)(Cl)Cl,–,33.1 µM (active)
COP(=S)(OC)SCn1nnc2ccccc2c1=O,inactive,–
COc1ccc(-c2ccccc2)cc1NNC(=O)OC(C)C,inactive,–
Cc1cnc(C2=NC(C)(C(C)C)C(=O)N2)c(C(=O)O)c1 (configuration not stated),inactive,–
